Active and inactive are the calls of the source. How the source made its calls: active means hit-call score of the fitted dose curve at least 0.9, where 1 is the maximum; inactive means score below 0.9.

The nature of this assay: ATG_Ets_CIS: Attagene CIS-FACTORIAL HepG2 Assay for human Erythroblast Transformation Specific (ETS) (AID 2282941). The settings on record: HepG2 ETS cis-reporter transcription, actives raise or lower the signal. The procedure:
ATG_CIS is a cell-based, multiplexed-readout assay that uses HepG2, a human liver cell line, with measurements taken at 24 hours after chemical dosing in a 24-well plate.ATG_Ets_CIS is one of 52 assay component(s) measured or calculated from the ATG_CIS assay. It is designed to make measurements of mRNA induction, a form of inducible reporter, as detected with fluorescence intensity signals by Reverse transcription polymerase chain reaction (RT-PCR) and Capillary electrophoresis technology.Data from the assay component ATG_Ets_CIS was analyzed into 1 assay endpoint. This assay endpoint, ATG_Ets_CIS, was analyzed with bidirectional fitting relative to DMSO as the negative control and baseline of activity. Using a type of inducible reporter, measures of mRNA for gain or loss-of-signal activity can be used to understand the reporter gene at the transcription factor-level as they relate to the gene ETS1. Furthermore, this assay endpoint can be referred to as a primary readout, because this assay has produced multiple assay endpoints where this one serves a reporter gene function. To generalize the intended target to other relatable targets, this assay endpoint is annotated to the dna binding intended target family, where the subfamily is winged helix-turn-helix.
Human liver HepG2 cells are transiently transfected with multiple reporter transcription units (MRTUs) in 6-well plates using FuGene 6 reagent (Roche; 3 ml FuGene/1 mg DNA). The MRTU constructs are regulated by a cis-regulating element (promoter). […] A major difference between the CIS and TRANS system is that in CIS activities of endogenous TFs are measured, whereas the TRANS assay evaluates changes in activities of exogenous, chimeric NR-Gal4 proteins. […] At the end of 24 hour incubation, total RNA was isolated using TriZol reagent (Invitrogen). The isolated RNA is then reverse-transcribed using oligo(dT) primer and Mo-MLV reverse transcriptase (Invitrogen) with DNAse I (Ambion) treatment for 30 min. The one-tenth of the produced cDNA was amplified by PCR using Taq DNA polymerase (Invitrogen) and two reporter sequence-specific primers. The PCR products were fluorescently labeled by primer extension with 6-arboxyfluorescein (6-FAM) 5'-labeled reporter sequence-specific primer (2 min at 95 C, 20 s at 68 C and 10 min at 72 C) and these products were digested with 5U of HpaI (New England Biolabs) for 2h at 37 C. The fragments were purified using Qiaquick PCR columns (Qiagen), analyzed on an ABI 3130xL genetic analyzer (Applied Biosystems) with peak positions identified by using a set of X-rhodamine (ROX)-labeled MapMarker1000 molecular weight standards (BioVentures). The raw capillary electrophoresis data was processed using Attagraph software (Attagene).
Turning to `CCCCCCOC(=O)CCC`, the call was inactive.
On the same count and under the same terms, next, `Oc1ccc2cc(SSc3ccc4cc(O)ccc4c3)ccc2c1`: “inactive”; `CCCCC(CC)C(=O)OC(C)C` (stereo not given): “inactive”; `CCCCCCCCCCCCN1CCCCCC1=O`: “inactive”.
Turning to `CCCOC(=O)c1c(Cl)c(Cl)c(Cl)c(Cl)c1C(=O)OCCC`, the compound was called inactive.
Same read-out and setting: next, `Clc1ccc(C(c2ccccc2Cl)C(Cl)Cl)cc1` (stereo not given): “inactive”.
Still for that read-out and setting: next, `CC(C)C(OC(=O)c1ccccc1)C(C)(C)COC(=O)c1ccccc1` (stereo not given): “inactive”; `CCCCCCCC(=O)OCC(O)CO` (stereo not given): “inactive”.
Still for that read-out and setting: with `CCCCCCCCCC(=O)OC` the entry was “inactive”.
Consider `Brc1ccc(Br)c(Br)c1`, for which the outcome was inactive.
Take `O=c1[nH]c(=O)c2cn[nH]c2[nH]1`: the compound was classed as inactive.
For the compound `CCCCCc1ccco1`, the compound was classed as inactive.
Same read-out and setting: with `COCCOCCOCCO` the entry was “inactive”; with `O=C(Nc1ccc([N+](=O)[O-])cc1)Nc1ccc([N+](=O)[O-])cc1` (tested in a mixture with another compound), “inactive”; with `C[Si]1(C)O[Si](C)(C)O[Si](C)(C)O1`, “inactive”.
On the same count and under the same terms, next, `CCCCCCCCCCCCCCCC(=O)OC/C=C(C)/C=C/C=C(C)/C=C/C1=C(C)CCCC1(C)C`: “inactive”; `Cc1cc(=O)oc2cc(N(C)C)ccc12`: “inactive”.
Same read-out and setting: with `CCCCCCCCCC(C)C=O` (stereo not given) the entry was “inactive”; with `CC1C2CC(CC2C2CCCC(O)C2)C1(C)C` (stereo not given), “inactive”.
Regarding `OCc1ccc(Cl)cc1Cl`, the compound was classed as inactive.
Still for that read-out and setting: with `C=C(C)[C@H]1CC=C(C)C(=O)C1` the entry was “inactive”; with `CCCC(=O)C(CC)Sc1ccoc1C` (stereo not given), “inactive”; with `CCNCCO`, “inactive”.
A word on the AC50: it is the concentration at which the activity in the assay is half-maximal. In the case of `C[C@H]1O[C@@H](O[C@H]2[C@@H](O)C[C@H](O[C@H]3[C@@H](O)C[C@H](O[C@H]4CC[C@@]5(C)[C@H](CC[C@@H]6[C@@H]5C[C@@H](O)[C@]5(C)[C@@H](C7=CC(=O)OC7)CC[C@]65O)C4)O[C@@H]3C)O[C@@H]2C)C[C@H](O)[C@@H]1O`, the AC50 was 0.145 µM (active).
Turning to `O=CN1CCOCC1`, the result was inactive.
The same measure, in the same setting: with `c1ccc2[nH]cnc2c1` the entry was “inactive”; with `CCCCC1CCC(O)CC1` (stereo not given), “inactive”; with `CCCCC(CC)COC(C)=O` (stereo not given), “inactive”.
As for `CC(C)(C)C1=CC(=O)C(C(C)(C)C)=CC1=O`, the concentration at half-maximal activity (AC50) was 36.6 µM (active).
In the case of `O=C(CC(=O)c1ccccc1)c1ccccc1`, the compound was called inactive.
Same read-out and setting: next, `CCCC1O[C@@H]2C[C@H]3[C@@H]4CCC5=CC(=O)C=C[C@]5(C)[C@H]4[C@@H](O)C[C@]3(C)[C@]2(C(=O)CO)O1` (stereo not given in full): “inactive”; `CC1(C)O[C@@H]2C[C@H]3[C@@H]4CCC5=CC(=O)C=C[C@]5(C)[C@@]4(F)[C@@H](O)C[C@]3(C)[C@]2(C(=O)CO)O1`: “inactive”.
Still for that read-out and setting: next, `Nc1ccn([C@H]2CS[C@@H](CO)O2)c(=O)n1`: “inactive”; `O=Cc1ccccc1S(=O)(=O)O`: “inactive”; `OCCCCC(O)CO` (stereo not given): “inactive”.
As for `CN(C)c1ccncc1`, the outcome was inactive.
The same measure, in the same setting: with `CCOCCOCCOCC` the entry was “inactive”.
The same measure, in the same setting: with `CC1(C)C2=CCCC(C)(C)[C@]23CC[C@H]1C3` the entry was “inactive”; with `C=CC(=O)OCCCC`, “inactive”; with `CN(C)CCOC(C)(c1ccccc1)c1ccccn1` (stereo not given), “inactive”.

The values are drawn from PubChem BioAssay (EPA / NIEHS).
